# The supplement of paper PMC10477191
# ± gives the standard deviation of the averaged measurements.
# Tested on: Drosophila virilis antennal basiconic sensillum AB4
# Experiment: odor-evoked OSN spike response (post minus pre-stimulus); higher = stronger neuronal excitation
# Settings: odor dilution: 10^-4
# Method: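 Single sensillum recordings from antennal basiconic sensilla of D. virilis. A 500 ms pulse of odorant (10^-4 in mineral oil or DMSO) was delivered; the response is the change in spike frequency between the 1 s pre- and post-stimulus windows (spikes/s).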
row,Compound,odor-evoked OSN spike response
1,C[C@H]1CCC[C@@]2(C)CCCC[C@]12O [geosmin],102 ± 21 spikes/s
